Consider 40 compounds from PubChem BioAssay.

This is one part of the list. Calls of active or inactive are those of the source.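 Rule for the calls: active = mean activation across triplicate tests above the threshold derived from the earlier primary screen (cut at about 5.5% in these data); inactive = the rest.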

In the assay the test system is Nuclear hormone receptor DAF-12 (Haemonchus contortus). The assay is described as follows: H. contortus DAF-12 receptor agonists, confirmation, cell-based, luminescence, HEK293, lit1-tk-luc, triplicate (AID 743032).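 Note: 0% = DMSO only wells and 100% = 3 µM Δ7-dafachronic acid.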 The note with it: HEK293 hcDAF-12 lit1-tk-luc reporter, at 6.8 µM, active compounds read high, % of Δ7-dafachronic acid response.
Regarding `C/C(=N/NC(=S)Nc1ccccc1)c1ccc2c(c1)OCO2`, the activation is 0.89% (inactive). With `CCCCN(C)C(=O)c1ccc2c(c1)N(CC)C(=O)c1ccccc1S2(=O)=O`, the activation is 0.81% (inactive).

With `Cc1cccnc1NC(=O)Cn1c(=O)oc2ccccc21`, the activation is 1.31% (inactive). Consider `COc1ccc(C2CC(c3cccs3)=Nc3ccccc3S2)cc1OC` (stereo not given), for which the activation is 2.78% (inactive). In the case of `Cc1ccc(S(=O)(=O)Nc2nc3ccccc3nc2N2CCc3ccccc3C2)cc1` it was 8.94% (active); in that of `Fc1ccc2nc(Nc3nc4c(s3)CCCC4)sc2c1`, 11.5% (active); in that of `CC(C)(C)OC(=O)N/N=C/c1ccc(C(=O)O)cc1`, 0.76% (inactive). Take `O=C(CSC(=S)N1CCOCC1)c1ccccc1`: the activation was 5.12% (inactive).

Turning to `COc1ccc(Nc2nc(-c3ccccc3)cs2)cc1`, the activation was 18.8% (active).

As for `CC(=O)N1CCN(c2ccccc2NC(=S)NC(=O)c2cc3ccccc3o2)CC1`, the activation is 1.71% (inactive). With `Cc1ccc(C(=O)O/N=C(\N)c2ccccn2)cc1Cl`, the activation was 4.81% (inactive). Take `O=C(Oc1ccc([N+](=O)[O-])cc1)c1ccc2ccccc2n1`: the activation is 4.02% (inactive). With `Cc1cccc(Nc2nc(-c3ccccc3)cs2)n1`, the activation was 16% (active). In the case of `CCCc1cc(C(=O)Nc2ccc(Cl)cn2)cs1` it was 4.99% (inactive); in that of `NC(=O)Nc1ccccc1C(=O)NCCc1ccccc1`, 4.12% (inactive); in that of `O=C(N/N=C\C1CC=CCC1)c1ccc(Br)o1` (stereo not given), 0.29% (inactive). `Cc1nn(CCOc2ccccc2)c(=O)n1-c1ccccc1F`: the activation is 5.42% (inactive). For `CCc1ccc(NC(=O)N2CCc3ccccc3C2)cc1` the value was 7.24% (active); for `COc1cc2ccccc2cc1C(=O)Nc1ccccc1C`, 9.11% (active); for `O=C(OCC(=O)c1c[nH]c2ccccc12)c1cccc(O)c1`, 7.43% (active). With `Cc1cnc(NC(=O)c2ccc(Cl)nc2)s1`, the activation is 11.4% (active).

Consider `COc1ccc(OCc2cc(C(=O)N3CCCC3)no2)c2ccccc12`, for which the activation is 8.88% (active).

Take `O=[N+]([O-])c1ccc2oc(-c3cccc(O)c3)nc2c1`: the activation is 20% (active). For `CCc1ccc(-c2cc(C(=O)NN3CCN(C)CC3)c3ccccc3n2)cc1` the value was 0.58% (inactive); for `COc1ccc(C(=O)Nc2sc(C)c(C)c2CN2CCOCC2)cc1`, 4.47% (inactive); for `Cc1ccccc1C(=O)N[C@H](C(=O)N1CCC[C@H]1C(=O)NCc1ccccc1)C(C)C`, 0.18% (inactive). As to `O=C(NC1CCCCC1)C(c1cc2ccccc2o1)n1c(=O)c(-c2ccco2)nc2ccccc21` (stereo not given), the activation is 5.1% (inactive). For the compound `Cc1ccccc1Nc1nnc(SCC(=O)c2cc3ccccc3o2)s1`, the activation was 1.9% (inactive). In the case of `O=C(O)c1[nH]c2ccccc2c1C(c1cccc(O)c1)c1c(C(=O)O)[nH]c2ccccc12` it was 4.41% (inactive). For the compound `Nc1ccccc1/C=N\N=C/c1ccccc1N`, the activation is 12.4% (active).

Turning to `Clc1ccc(-c2cc(-c3ccccn3)on2)c(Cl)c1`, the activation was 12.6% (active). In the case of `O=C(O)CN1c2cccc3cccc(c23)S1(=O)=O` it was 1.3% (inactive). In the case of `O=C(COc1cccc(Cl)c1)NCc1ccccc1`, the activation is 0.38% (inactive).

As for `N[C@@H](Cc1ccccc1)C(=O)N1CCC(C(=O)NCC(=O)Nc2ccc(F)cc2)CC1`, the activation was 0.19% (inactive).

For `COc1ccccc1C(=O)NCc1nnc(SC(C)C(=O)Nc2nccs2)n1C` (stereo not given), the activation was 4.95% (inactive). For `Cc1ccnc(NC(=O)c2ccoc2C)c1` the value was 3.77% (inactive). In the case of `CC(C)(C)NC(=O)C(c1ccncc1)N(C(=O)CNC(=O)c1ccco1)c1ccc2c(c1)OCO2` (stereo not given) it was -0.59% (inactive); in that of `O=C(Cn1ccc([N+](=O)[O-])n1)NCc1cccs1`, 1.71% (inactive); in that of `CC(C)c1ccc(C=NNc2ccc([N+](=O)[O-])cn2)cc1`, 12% (active). For the compound `O=C(NC(Cc1c[nH]c2ccccc12)C(=O)O)/C(=C/c1ccco1)NC(=O)c1ccccc1` (stereo not given), the activation is 3.64% (inactive).
